# Results: PubChem BioAssay (NCATS)
# Records with an inconclusive call do not appear. Active and inactive are the calls of the source. Unless noted, calls follow the shape of the dose curve; as a rule, active = well fitted curve in the direction sought with a large enough effect; inconclusive = small, poorly fitted or top-dose-only effect, or another doubt; inactive = no such curve, though single readings can be large; an effect the other way counts as inactive or inconclusive.
# How the values were obtained:
# [1] = AP1 Signaling Pathway (AID 357; active = well fitted curve in either direction with a large enough effect, not every such curve was filed as active;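 also: ME-180 reporter cells stimulated with EGF at its EC50 level; % is scaled to controls: 0 for no effect and ±100 for the full control effect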); conditions: ME-180 AP-1-bla reporter, EGF-induced, beta-lactamase ratio, 5 h; at 7.69 µM (top of the series) unless noted
# Procedure, shortened: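 Beta-lactamase reporter under AP-1 response element, ME-180 background. Stimulus: EC50 EGF. Compound exposure 5 h, 37 °C. Detection: CCF4, 2.5 h RT, 460/530 nm. Values: AC50 from titration.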
# [2] = molecular target: Cytochrome P450 1A2 (Homo sapiens) (UniProt P05177); assay: p450-cyp1a2 (AID 410; calls by dose curve; also: potency is read from the fitted curve at half-maximal effect)
# Chain of Cytochrome P450 1A2 (Homo sapiens) (P05177 whole entry, looked up): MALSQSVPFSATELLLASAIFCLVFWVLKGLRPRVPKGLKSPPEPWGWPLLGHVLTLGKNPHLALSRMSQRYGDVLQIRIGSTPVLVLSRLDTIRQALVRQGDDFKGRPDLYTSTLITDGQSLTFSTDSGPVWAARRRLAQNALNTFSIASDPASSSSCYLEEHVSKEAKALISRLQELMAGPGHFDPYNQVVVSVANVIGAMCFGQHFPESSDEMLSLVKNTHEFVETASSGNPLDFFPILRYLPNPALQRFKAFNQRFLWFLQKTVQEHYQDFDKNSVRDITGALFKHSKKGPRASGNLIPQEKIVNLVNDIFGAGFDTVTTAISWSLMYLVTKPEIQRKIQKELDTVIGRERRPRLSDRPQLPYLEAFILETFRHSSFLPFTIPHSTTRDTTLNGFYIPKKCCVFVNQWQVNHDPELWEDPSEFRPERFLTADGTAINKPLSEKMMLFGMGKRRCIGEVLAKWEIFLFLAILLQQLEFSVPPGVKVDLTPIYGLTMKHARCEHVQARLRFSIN
# Procedure, shortened: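 Human CYP1A2 (20nM) demethylated Luciferin-ME at its Km (100uM) in 100mM KPO4. After 10 min compound preincubation, NADPH regeneration ran the reaction 60 min at room temperature. Luciferin was read by luminescence, normalized to 57 uM furafylline.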
# [3] = Stat Signaling Pathway (AID 446; active = well fitted curve in either direction with a large enough effect, not every such curve was filed as active;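 also: ME-180 cervical cancer cells given 40 pM IL-6 alongside compound; SIE-controlled beta-lactamase reporter measured as 460/530 nm FRET emission ratio; % is scaled to controls: 0 for no effect and ±100 for the full control effect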); conditions: ME-180 SIE beta-lactamase reporter, IL-6 stimulated, 5 h; at 7.69 µM (top of the series) unless noted
# Procedure, shortened: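 ME-180 SIE-bla cells; overnight plating; cpd + IL-6 40 pM, 5 h, 37 C; LiveBLAzer 2.5 h RT; 460/530 nm emission ratio. Normalized to 300 pM IL-6 and 125 nM JAK inhibitor controls.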
# [4] = molecular target: Glucocorticoid receptor (Homo sapiens) (UniProt P04150); assay: GR-EFC Redistribution (AID 451; calls by dose curve; also: potency is read from the fitted curve at half-maximal effect); conditions: CHO-K1 GR-EFC translocation, beta-gal luminescence, 2 h
# Chain of Glucocorticoid receptor (Homo sapiens) (P04150 whole entry, looked up, the tested form may be a part): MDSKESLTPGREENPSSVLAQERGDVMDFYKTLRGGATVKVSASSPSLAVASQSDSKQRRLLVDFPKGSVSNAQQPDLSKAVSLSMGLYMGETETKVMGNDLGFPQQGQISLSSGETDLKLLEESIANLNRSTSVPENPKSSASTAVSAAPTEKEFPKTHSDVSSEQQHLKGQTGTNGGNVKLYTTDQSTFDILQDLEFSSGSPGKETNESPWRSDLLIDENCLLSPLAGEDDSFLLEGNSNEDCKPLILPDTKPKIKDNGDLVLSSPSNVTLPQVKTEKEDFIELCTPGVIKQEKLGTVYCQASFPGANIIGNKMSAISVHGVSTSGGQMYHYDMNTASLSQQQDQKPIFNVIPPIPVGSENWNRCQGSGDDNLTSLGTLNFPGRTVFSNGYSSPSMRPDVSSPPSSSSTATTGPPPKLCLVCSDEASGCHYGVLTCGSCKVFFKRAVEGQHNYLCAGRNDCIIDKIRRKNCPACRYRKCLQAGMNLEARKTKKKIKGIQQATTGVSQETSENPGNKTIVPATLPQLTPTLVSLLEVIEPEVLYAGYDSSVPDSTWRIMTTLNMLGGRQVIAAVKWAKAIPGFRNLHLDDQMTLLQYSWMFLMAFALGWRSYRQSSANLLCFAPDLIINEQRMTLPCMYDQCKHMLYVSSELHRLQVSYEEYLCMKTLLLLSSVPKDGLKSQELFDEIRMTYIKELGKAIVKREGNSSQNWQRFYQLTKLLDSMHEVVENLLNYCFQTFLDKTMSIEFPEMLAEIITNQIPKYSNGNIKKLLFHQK
# Procedure, shortened: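 CHO-K1 cells stably expressing nuclear-localized β-gal enzyme acceptor and GR fused C-terminally to the enzyme donor fragment; ligand-driven nuclear translocation restores β-gal by complementation. Compounds titrated up to 46 uM final, 2 h at 37 °C; luminescence read.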
# [5] = molecular target: Mitogen-activated protein kinase 10 (Mus musculus) (UniProt Q61831); assay: JNK3 AlphaScreen Assay (AID 530; active = well fitted curve in either direction with a large enough effect, not every such curve was filed as active;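 also: kinase came from lysate of stimulated human HepG2 cells; signal reports phosphorylation of biotinylated GST-cJun 1-79 at Ser73 with 10 µM ATP; % is scaled to controls: 0 for no effect and ±100 for the full control effect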)
# Procedure, shortened: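 JNK3 came from HepG2 lysates pre-activated with IL-1beta and TNF-alpha and phosphorylated biotinylated GST-cJun (1-79) at 10 uM ATP, pH 7.6, room temperature. Compounds were titrated. AlphaScreen signal used anti-phospho-cJun (Ser73) antibody.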
# [6] = molecular target: Cytochrome P450 3A4 (Homo sapiens) (UniProt P08684); assay: qHTS Assay for Inhibitors and Substrates of Cytochrome P450 3A4 (AID 884); also: nearly all actives have a fitted effect of over 50% in size; also: potency is read from the fitted curve at half-maximal effect
# Chain of Cytochrome P450 3A4 (Homo sapiens) (P08684 whole entry, looked up): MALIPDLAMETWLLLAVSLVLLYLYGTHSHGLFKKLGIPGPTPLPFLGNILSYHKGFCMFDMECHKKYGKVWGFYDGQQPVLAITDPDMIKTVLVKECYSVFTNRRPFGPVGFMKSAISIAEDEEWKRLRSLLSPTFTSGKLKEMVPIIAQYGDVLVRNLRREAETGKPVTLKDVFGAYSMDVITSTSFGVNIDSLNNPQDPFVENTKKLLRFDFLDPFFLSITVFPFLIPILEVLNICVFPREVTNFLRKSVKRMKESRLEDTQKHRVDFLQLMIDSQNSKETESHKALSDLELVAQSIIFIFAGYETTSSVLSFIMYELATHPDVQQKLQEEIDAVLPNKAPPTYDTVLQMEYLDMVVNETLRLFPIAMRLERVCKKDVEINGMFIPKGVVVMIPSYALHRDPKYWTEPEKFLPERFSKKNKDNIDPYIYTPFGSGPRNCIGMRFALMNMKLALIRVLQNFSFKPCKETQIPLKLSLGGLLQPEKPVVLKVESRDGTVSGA
# Procedure, shortened: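 20 nM human CYP3A4 with 25 uM Luciferin-PPXE (at KM) in 200 mM KPO4, preincubated 10 min with compound; NADPH regeneration started a 60 min RT reaction. Luciferin detected by luminescence, normalized to 57 uM ketoconazole as full inhibition.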
# [7] = molecular target: Cytochrome P450 3A4 (Homo sapiens) (UniProt P08684); assay: qHTS Assay for Activators of Cytochrome P450 3A4 (AID 885); also: nearly all actives have a fitted effect of over 65% in size
# Procedure, shortened: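 20nM CYP3A4 + 25uM Luciferin-PPXE (=KM), 200mM KPO4; cpd 10 min RT; NADPH regen, 60 min RT; stop w/ detection buffer, 20 min; luminescence. Normalized to 57 uM ketoconazole.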
# [8] = Confirmation and Secondary Assay for Modulators of Hemoglobin Beta Chain Splicing at IVS2 654 locus (AID 910);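 also: per-well total GFP intensity by laser scanning cytometry after 2-day treatment; % of control where 0% means no effect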
# Procedure, shortened: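 HeLa cells stably carrying EGFP interrupted by mutant beta-globin IVS2-654 intron (CMV-driven) were treated with compound for 2 days at 37C; corrected splicing was scored as total peak GFP intensity per well (488 nm excitation, 500-520 nm emission).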
# [9] = qHTS Assay for Lipid Storage Modulators (AID 1519; calls by dose curve); conditions: Drosophila S3 cells, BODIPY lipid droplet/cell ratio, laser cytometry, cells loaded with oleic acid; for activity change, negative = inhibition: at 57.5 µM (top of the series)
# Procedure, shortened: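 Cells seeded at 5,000 per well were treated with compounds over a concentration series and loaded with oleic acid (400 uM, as added). Lipid droplet fluorescence (488 nm excitation, 500-530 nm channel) was read by laser-scanning cytometry and normalized to 20 uM Triacsin C.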
# [10] = molecular target: Ubiquitin carboxyl-terminal hydrolase 1 (Homo sapiens) (UniProt O94782); assay: Inhibitors of USP1/UAF1: Pilot qHTS (AID 504865);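 also: rhodamine fluorescence freed from ubiquitin-rhodamine substrate followed over time; top concentration of the series differs between compounds; % is scaled to controls: 0 for no effect and ±100 for the full control effect; nearly all actives have a fitted effect of over 35% in size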
# Chain of Ubiquitin carboxyl-terminal hydrolase 1 (Homo sapiens) (O94782 whole entry, looked up): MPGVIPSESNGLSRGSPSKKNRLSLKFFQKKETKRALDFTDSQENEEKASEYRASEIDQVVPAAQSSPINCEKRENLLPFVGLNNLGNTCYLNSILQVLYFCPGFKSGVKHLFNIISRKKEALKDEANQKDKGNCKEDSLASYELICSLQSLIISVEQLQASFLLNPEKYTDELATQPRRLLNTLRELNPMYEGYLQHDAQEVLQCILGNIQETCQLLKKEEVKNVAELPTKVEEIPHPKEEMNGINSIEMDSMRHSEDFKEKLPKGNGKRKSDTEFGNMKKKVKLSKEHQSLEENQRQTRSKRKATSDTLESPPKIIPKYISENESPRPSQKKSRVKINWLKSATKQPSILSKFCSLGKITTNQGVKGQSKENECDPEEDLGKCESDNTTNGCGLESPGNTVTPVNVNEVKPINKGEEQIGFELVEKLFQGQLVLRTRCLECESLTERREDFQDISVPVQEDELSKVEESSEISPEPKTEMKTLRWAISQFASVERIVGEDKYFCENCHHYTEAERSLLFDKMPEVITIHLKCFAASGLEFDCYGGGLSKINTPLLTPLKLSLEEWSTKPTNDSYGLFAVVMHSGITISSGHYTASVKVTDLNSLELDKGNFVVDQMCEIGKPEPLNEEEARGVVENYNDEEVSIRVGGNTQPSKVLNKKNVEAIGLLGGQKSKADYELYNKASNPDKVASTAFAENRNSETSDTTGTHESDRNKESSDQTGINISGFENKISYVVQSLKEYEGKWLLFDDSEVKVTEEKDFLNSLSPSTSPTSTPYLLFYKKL
# Procedure, shortened: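 1nM USP1/UAF1 + cpd, 15 min RT; start w/ Ub-Rho 150nM final; kinetic FL 480/540 nm, 6 reads q60 s. Buffer 50mM HEPES pH 7.8, 0.5mM EDTA, 1mM TCEP, 0.01% Tween-20, 0.1 mg/ml BSA.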
# [11] = Confirmatory qHTS for small molecule stabilizers of the endoplasmic reticulum resident proteome: Secreted ER Calcium Modulated Protein (SERCaMP) assay (AID 1508628); also: nearly all actives have a fitted effect of over 40% in size; also: potency is read from the fitted curve at half-maximal effect
# Procedure, shortened: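 We seeded SH-SY5Y-GLuc-SERCaMP cells, added compounds (three concentrations in the primary run, eleven up to 76.6 uM in confirmation), incubated 16 h, depleted ER calcium with thapsigargin, and read luciferase 4 h later.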
# [12] = Cell Viability qHTS for small molecule stabilizers of the endoplasmic reticulum resident proteome (AID 1508629); conditions: cell viability counter-screen, 100 nM thapsigargin for final 4 h;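 also: human SH-SY5Y neuroblastoma cells carrying the GLuc-SERCaMP reporter; compound exposure about 46 h in total before the viability read; % is scaled to controls: 0 for no effect and ±100 for the full control effect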
# [13] = molecular target: Lysosomal acid glucosylceramidase (Homo sapiens) (UniProt P04062); assay: Glucocerebrosidase-p2 (AID 348; in the data active = potency below about 10 µM; also: potency is read from the fitted curve at half-maximal effect); conditions: purified GBA, blue fluorogenic substrate, 40 min
# Chain of Lysosomal acid glucosylceramidase (Homo sapiens) (P04062 whole entry, looked up): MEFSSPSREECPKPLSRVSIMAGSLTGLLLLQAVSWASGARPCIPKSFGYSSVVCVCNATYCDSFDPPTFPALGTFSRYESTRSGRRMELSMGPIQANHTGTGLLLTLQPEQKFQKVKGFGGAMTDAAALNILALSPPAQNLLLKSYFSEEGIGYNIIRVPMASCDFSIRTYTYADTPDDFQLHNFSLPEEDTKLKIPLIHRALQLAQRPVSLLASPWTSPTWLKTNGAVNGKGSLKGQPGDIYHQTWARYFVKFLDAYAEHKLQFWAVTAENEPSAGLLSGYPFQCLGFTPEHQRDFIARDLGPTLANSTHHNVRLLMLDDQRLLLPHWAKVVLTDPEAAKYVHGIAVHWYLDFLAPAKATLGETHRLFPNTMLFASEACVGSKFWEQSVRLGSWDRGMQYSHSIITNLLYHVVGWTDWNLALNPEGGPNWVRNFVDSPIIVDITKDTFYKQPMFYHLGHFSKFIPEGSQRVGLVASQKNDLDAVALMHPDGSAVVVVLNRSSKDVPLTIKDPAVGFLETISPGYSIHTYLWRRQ
# Procedure, shortened: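 Compounds titrated from 0.6 nM upwards against 0.2 nM enzyme in pH 5.9 citric acid/KH2PO4, taurocholate, tween-20; blue fluorogenic substrate 80 uM, 40 min room temperature, stopped and read Ex 365/Em 440 for AC50.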
# [14] = NFAT Signaling Pathway (AID 444; active = well fitted curve in either direction with a large enough effect, not every such curve was filed as active); conditions: Jurkat NFAT-bla M1, carbachol, beta-lactamase ratio, 5 h; at 7.69 µM (top of the series) unless noted
# Procedure, shortened: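 Jurkat cells carrying an NFAT-driven β-lactamase reporter and co-transfected muscarinic M1 receptor were treated with compound plus carbachol (1 uM final, an EC50 level) for 5 h at 37 °C. CCF4 loading followed for 1 h at RT; 460/530 nm ratio gave %activity.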
# [15] = molecular target: Glucocorticoid receptor (Homo sapiens) (UniProt P04150); assay: GR-GFP Redistribution (AID 450;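 active = compounds whose dose series gives a full or clear partial fitted curve of increased nuclear translocation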; also: potency is read from the fitted curve at half-maximal effect); conditions: U2OS GR-GFP nuclear translocation, laser cytometry, 2 h
# [16] = molecular target: 3',5'-cyclic-AMP phosphodiesterase 4B (Homo sapiens) (UniProt Q07343); assay: qHTS Assay for Inhibitors of PDE-IV (AID 607; active = well fitted activation curve with a large enough effect in the main read-out, with a control signal flat, not every such curve was filed as active; also: % of control where 0% means no effect)
# Chain of 3',5'-cyclic-AMP phosphodiesterase 4B (Homo sapiens) (Q07343 whole entry, looked up): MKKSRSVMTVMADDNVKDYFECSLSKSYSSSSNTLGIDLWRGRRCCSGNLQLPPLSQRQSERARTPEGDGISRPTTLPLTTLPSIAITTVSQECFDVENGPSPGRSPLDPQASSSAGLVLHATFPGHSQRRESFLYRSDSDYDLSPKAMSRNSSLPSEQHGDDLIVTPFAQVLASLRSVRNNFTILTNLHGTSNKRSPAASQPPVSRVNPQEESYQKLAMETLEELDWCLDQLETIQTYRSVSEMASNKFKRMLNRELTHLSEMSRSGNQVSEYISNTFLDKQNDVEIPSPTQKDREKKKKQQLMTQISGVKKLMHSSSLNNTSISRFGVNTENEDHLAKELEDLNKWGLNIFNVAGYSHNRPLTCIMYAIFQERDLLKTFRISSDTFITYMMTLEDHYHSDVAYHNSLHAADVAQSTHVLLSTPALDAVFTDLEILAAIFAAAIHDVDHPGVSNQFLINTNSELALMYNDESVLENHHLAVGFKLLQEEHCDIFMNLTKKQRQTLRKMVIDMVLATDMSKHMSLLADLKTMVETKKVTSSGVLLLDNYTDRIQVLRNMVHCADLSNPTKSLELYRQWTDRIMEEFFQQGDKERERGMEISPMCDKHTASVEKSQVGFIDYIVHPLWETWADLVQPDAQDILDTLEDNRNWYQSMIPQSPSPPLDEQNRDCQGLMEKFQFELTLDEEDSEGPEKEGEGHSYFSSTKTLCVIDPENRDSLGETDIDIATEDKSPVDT
# Procedure, shortened: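 ACTOne HEK293 cells carry a modified cAMP-gated CNG channel and express endogenous PDE4; plated 1000 cells/well, compounds up to 22.9 uM final. Membrane-potential dye fluorescence (ex 535/em 590) was read; parental cells received 10 uM forskolin + 100 uM RO 20-1724.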
# [17] = molecular target: Dual specificity protein kinase CLK4 (Homo sapiens) (UniProt Q9HAZ1); assay: qHTS Assay for Inhibitors of CDC-like Kinase 4 (Kinase-Glo Assay) (AID 1770); also: % is scaled to controls: 0 for no effect and ±100 for the full control effect; nearly all actives have a fitted effect of over 65% in size
# Chain of Dual specificity protein kinase CLK4 (Homo sapiens) (Q9HAZ1 whole entry, looked up): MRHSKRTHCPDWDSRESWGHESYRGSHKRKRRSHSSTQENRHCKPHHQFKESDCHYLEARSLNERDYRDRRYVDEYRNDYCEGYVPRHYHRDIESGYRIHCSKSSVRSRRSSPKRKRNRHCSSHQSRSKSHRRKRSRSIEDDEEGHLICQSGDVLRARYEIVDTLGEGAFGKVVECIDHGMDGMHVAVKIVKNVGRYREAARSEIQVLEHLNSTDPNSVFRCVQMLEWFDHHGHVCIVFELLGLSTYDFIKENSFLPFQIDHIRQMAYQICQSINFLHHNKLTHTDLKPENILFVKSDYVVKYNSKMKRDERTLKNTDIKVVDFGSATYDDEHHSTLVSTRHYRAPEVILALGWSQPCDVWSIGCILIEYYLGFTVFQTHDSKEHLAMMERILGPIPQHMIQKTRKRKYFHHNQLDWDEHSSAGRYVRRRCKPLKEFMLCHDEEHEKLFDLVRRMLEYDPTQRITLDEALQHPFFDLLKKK
# Procedure, shortened: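 Readout: Kinase-Glo luminescence from ATP left after a 4.5 h room-temperature reaction of 25 nM Clk4 with 100 uM RS peptide and 1 uM ATP (final). Buffer: 25 mM Tris pH 7.5, 10 mM MgCl2.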
# [18] = molecular target: Dual specificity protein kinase CLK4 (Homo sapiens) (UniProt Q9HAZ1); assay: qHTS Assay for Inhibitors of CDC-like Kinase 4 (ADP-Glo Assay) (AID 1771); also: % is scaled to controls: 0 for no effect and ±100 for the full control effect; nearly all actives have a fitted effect of over 70% in size
# Procedure, shortened: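 Clk4 (25 nM) was incubated 1 hr at room temperature with 100 uM RS repeat peptide and 1 uM ATP in buffer with 2 mM MgCl2, 0.5 mM EGTA, 2.5 mM DTT. ADP formed was quantified by ADP-Glo luminescence.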
# [19] = molecular target: Dual specificity protein kinase CLK4 (Homo sapiens) (UniProt Q9HAZ1); assay: qHTS Assay for Inhibitors of CDC-like Kinase 4 (ADP-FP Assay) (AID 1795);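 also: recombinant human CLK4 phosphorylating RS repeat peptide at 1 µM ATP; % is scaled to controls: 0 for no effect and ±100 for the full control effect; nearly all actives have a fitted effect of over 60% in size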
# Procedure, shortened: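 FP readout: Orange Transcreener ADP2 tracer (4 nM) plus ADP antibody, read after 30 min at room temperature. Kinase step: 6.25 nM Clk4, 100 uM RS peptide, 1 uM ATP, pH 7.5, 1 h.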
# [20] = Counterscreen qHTS for small molecule stabilizers of the endoplasmic reticulum resident proteome: GLuc-NoTag assay (AID 1508627);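 also: SH-SY5Y cells given compound then 100 nM thapsigargin to empty ER calcium; 0% = thapsigargin alone and -100% = DMSO vehicle control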
# Procedure, shortened: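 SH-SY5Y cells stably expressing constitutively secreted GLuc (no SERCaMP tag) were pre-incubated 5 h, treated with compound for 19 h, then 100 nM thapsigargin for 4 h at 37C; medium GLuc read by coelenterazine luminescence.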
# [21] = measured here: cell count channel max response
# [22] = measured here: lipid channel max response
smiles,measurement,setting,value
COc1ccc(CNc2ncnc3ccc(-c4ccccc4CN(C)C)cc23)c(OC)c1,"activity change, negative = inhibition",[1],7.23% (inactive)
same,Potency,[2],31.6 µM (active)
same,"activity, negative = inhibition",[3],-15.7% (inactive)
same,Potency,[4],> 46 µM (inactive)
same,outcome,[5],inactive
same,Potency,[6],7.94 µM (active)
same,Potency,[7],inactive
same,outcome,[8],inactive
same,"activity change, negative = inhibition",[9],3.46% (inactive)
same,max response,[9]; [21],4.91%
same,max response,[9]; [22],8.13%
same,Potency,[10],inactive
same,Potency,[11],7.94 µM (active)
same,max response,[12],6.24% (inactive)
COc1ccc(-n2c(=O)c(-c3ccccc3)nc3cnc(N4CCN(C)CC4)nc32)cc1,Potency,[13],> 11.4 µM (inactive)
same,"activity change, negative = inhibition",[1],14.5% (inactive)
same,Potency,[2],20 µM (active)
same,"activity change, negative = inhibition",[14],5.17% (inactive)
same,"activity, negative = inhibition",[3],12.2% (inactive)
same,Potency,[15],> 9.22 µM (inactive)
same,Potency,[4],> 46 µM (inactive)
same,outcome,[5],inactive
same,Potency,[16],inactive
same,Potency,[6],inactive
same,"activity change, negative = inhibition",[9],0.696% (inactive)
same,max response,[9]; [21],22%
same,max response,[9]; [22],20%
same,Potency,[17],inactive
same,Potency,[18],inactive
same,Potency,[19],inactive
same,Potency,[10],inactive
same,Potency,[11],25.1 µM (active)
same,max response,[12],12.9% (inactive)
COc1ccc(-c2nc3cnc(N4CCN(C)CC4)nc3n(Cc3cccc(OC)c3)c2=O)cc1,Potency,[13],> 11.4 µM (inactive)
same,Potency,[15],> 9.22 µM (inactive)
same,Potency,[4],> 46 µM (inactive)
same,Potency,[16],inactive
same,"activity change, negative = inhibition",[9],-2.59% (inactive)
same,max response,[9]; [21],8.4%
same,max response,[9]; [22],2.85%
same,Potency,[17],inactive
same,Potency,[18],inactive
same,Potency,[19],inactive
same,Potency,[11],inactive
Cn1cc(-c2nc3cncnc3n(-c3ccccc3)c2=O)c2ccccc21,Potency,[13],> 11.4 µM (inactive)
same,"activity change, negative = inhibition",[1],-24% (inactive)
same,Potency,[2],1.58 µM (active)
same,"activity change, negative = inhibition",[14],11.2% (inactive)
same,"activity, negative = inhibition",[3],-2.15% (inactive)
same,Potency,[15],> 9.22 µM (inactive)
same,Potency,[4],> 46 µM (inactive)
same,Potency,[7],inactive
same,Potency,[17],inactive
same,Potency,[18],inactive
same,Potency,[19],inactive
same,Potency,[10],inactive
same,Potency,[20],inactive
COc1ccc(Oc2ncc3nc(CCc4ccccc4)c(=O)n(C[C@H]4CCCO4)c3n2)cc1,"activity change, negative = inhibition",[1],-25.6% (inactive)
same,"activity change, negative = inhibition",[14],-6.61% (inactive)
same,"activity, negative = inhibition",[3],-17.3% (inactive)
same,Potency,[4],> 46 µM (inactive)
same,outcome,[5],inactive
same,Potency,[16],inactive
same,Potency,[17],inactive
same,Potency,[18],inactive
same,Potency,[19],inactive
same,Potency,[10],inactive
same,max response,[12],6.27% (inactive)
N#CCCn1c(=O)c(CCc2ccccc2)nc2cnc(Oc3cccc(Cl)c3)nc21,Potency,[13],> 11.4 µM (inactive)
same,"activity change, negative = inhibition",[14],-8.5% (inactive)
same,Potency,[15],> 9.22 µM (inactive)
same,Potency,[4],> 46 µM (inactive)
same,outcome,[5],inactive
same,Potency,[16],inactive
same,Potency,[6],0.794 µM (active)
same,Potency,[7],inactive
same,max response,[12],7.03% (inactive)
